Source: PubChem BioAssay AID1345085 (National Center for Advancing Translational Sciences (NCATS), 2018)
Inconclusive results are not listed. A call without a number means that no potency is given here. Calls of active or inactive are those of the source. Calls follow the shape of the dose curve; as a rule, active = well fitted cell-killing curve with a large enough effect; inconclusive = small, poorly fitted or top-dose-only effect, or effect the other way; inactive = no such curve, though single readings can be large or run the other way.
Also: nearly all actives have a fitted effect of over 55% in size.
Potency is read from the fitted curve at half-maximal effect.

What follows are compounds tested on Es-2 (assay: Confirmatory qHTS for gynecologic anti-cancer compounds from libraries of approved drugs and bioactive compounds). Details: gynecologic cancer cell panel viability, ATPlite luminescence, 48 h; series mostly up to 57.6 µM.
Procedure, shortened: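 Cells (1,000/well) plated 16 h, then exposed 48 h at 37 °C to 11 concentrations (1:3) from 57.5 uM to 0.977 nM. Viability by ATPlite luminescence after 15 min; IC50 derived, with HEK 293T used for selectivity index.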
In the case of `C[C@]12CCC(=O)C=C1CC[C@@H]1[C@@H]2[C@@H](O)C[C@@]2(C)[C@H]1CC[C@]2(O)C(=O)CO`, the Potency was “inactive”. For `COc1cc2c(Oc3ccc(-c4cnc(Nc5ccc(F)cc5)n(C)c4=O)cc3F)ccnc2cc1OCCCN1CCOCC1`, the Potency was “inactive”. For `COc1ccc2c(c1)c(CC(=O)O)c(C)n2C(=O)c1ccc(Cl)cc1`, the Potency was “inactive”. In the case of `Cc1nc(N)ncc1-c1nc(N2CCOCC2)c2sc(C(C)(C)O)cc2n1`, the Potency was “inactive”. In the case of `Nc1ncnc2c1ncn2[C@@H]1O[C@H](CO)C[C@H]1O`, the Potency was “inactive”. In the case of `COc1cc2c(NC3CCN(C(C)C)CC3)nc(C3CCCCC3)nc2cc1OCCCN1CCCC1`, the Potency was 12.2 µM (active). `Cc1cc(Nc2nc(N[C@@H](C)c3ccc(F)cc3)c(C#N)cc2F)n[nH]1` was tested, and the Potency was 21.7 µM (active). With `NC(=O)c1cnc(-c2ccc(C3(N)CCC3)cc2)c(-c2ccccc2)c1` the Potency was 24.3 µM (active). `COc1cc(-c2nn(C3CCC(N4CCN(C(C)=O)CC4)CC3)c3ncnc(N)c23)ccc1NC(=O)c1cc2ccccc2n1C` (centres undefined) was tested, and the Potency was 30.6 µM (active). With `COC(C)(C)CCn1nc(Nc2c(C)cccc2C)c2cnc(Nc3ccc(OCCN4CCCC4)c(F)c3)nc21` the Potency was “inactive”. For `O=C(CCCCCCC(=O)Nc1ccccc1)NO`, the Potency was 3.06 µM (active). In the case of `O=C(/C=C/c1cccc(S(=O)(=O)Nc2ccccc2)c1)NO`, the Potency was 2.98 µM (active). For `O=c1cc(CN2CCOCC2)occ1OCCCCCSc1ccnc2cc(C(F)(F)F)ccc12`, the Potency was “inactive”. For `NC1(c2ccc(-c3nc4ccn5c(=O)[nH]nc5c4cc3-c3ccccc3)cc2)CCC1`, the Potency was “inactive”.
